Compound activity: PubChem BioAssay, University of Kansas High Throughput Screening Laboratory
In the library only some 3.6% were active in any assay of this set; here they are far more common.
Pf apPOL block: Pf-apPOL inhibitors, biochemical, fluorescence | Recombinant Pf-apPOL, molecular beacon fluorescence, 1.5 h | 210,000 tested, 0.25% active | Plasmodium falciparum apicoplast DNA polymerase (apPOL) | inhibition, % at 10 µM
mHTT CaM bind: mutant huntingtin-calmodulin interaction inhibitors – biochemical, AlphaScreen, primary screen; P42858; AlphaScreen His-mHTT/GST-CaM binding, luminescence; inhibition, % at 15 µM; 190,000 tested, 3.6% active; AID 1671202, 2021
Large screens that a line does not name were inactive; ! = a repeat was not active. Rule as the data show it: active = inhibition above about 50%; inactive = the rest.

O=C(Cc1cccc(F)c1)N1CCCC(c2ccnc(-c3cccc(F)c3)n2)C1 (configuration not stated)	none
O=C(O)c1ccnc(-c2cc(C(=O)O)ccn2)c1	none (no result: mHTT CaM bind)
CC(=O)C1=C(C)NC(SCC(N)=O)=C(C#N)C1c1cccc([N+](=O)[O-])c1 (configuration not stated)	none
COc1cc(C=C2SC(=S)N(c3ccc(O)cc3)C2=O)cc(OC)c1OC	none
CCOc1cc(/C=C(\C#N)c2nn(-c3ccccc3)c(N)c2C#N)cc(Br)c1OC	mHTT CaM bind 56
Cc1[nH]nc2nc(SCC(=O)NCC3CCCO3)n(-c3ccc(Br)cc3)c(=N)c12 (configuration not stated)	mHTT CaM bind 52
COc1cc(OC)cc(C(=O)Nc2nc3ccc(Cl)cc3s2)c1	none
Cc1ccccc1C(=O)NCC1CCN(c2cc(-c3cccnc3)[nH]n2)CC1	none
O=C1S/C(=C\c2ccc(O)cc2)C(=O)N1CNc1ccc(I)cc1	none
OCCN(Cc1ccccc1)CC(O)COc1ccc(Cl)cc1Cl (configuration not stated)	mHTT CaM bind 51
O=C(Nc1ccc(Nc2ccccc2)cc1)c1ccccc1I	mHTT CaM bind 70
O=S(=O)(Nc1ccc(S(=O)(=O)N2CCCC2)cc1)c1ccc(F)cc1	none
Oc1ccccc1-c1cc(-c2ccccc2)no1	none
CCC(C(=O)N1CCOCC1)c1ccccc1 (configuration not stated)	none
CSc1ccc(CNC(=O)C2CCCN(c3cc(=O)n(C)c(=O)n3C)C2)cc1 (configuration not stated)	none
Cc1cccc(-c2nccc(C3CCCN(C(=O)Cc4cccc(F)c4)C3)n2)c1 (configuration not stated)	none
Cc1cc(C)cc(S(=O)(=O)N2CCCC(C)(C(=O)NCc3ccc(F)cc3)C2)c1 (configuration not stated)	mHTT CaM bind 52
COCCCNC(=O)CN1C(=O)NC2(CCC(C)CC2)C1=O (configuration not stated)	none
COc1cc(-c2ccc(O)cc2)cc(=O)c2c(C)oc(C)c12	none
O=C(O)c1cccnc1SC1CC(=O)N(c2ccc3c(c2)OCO3)C1=O (configuration not stated)	none
O=[N+]([O-])c1ccc(/C=C/CNc2cccc(F)c2)o1	mHTT CaM bind 59
COc1ccc(CCN2C(=O)CSC2c2ccc(Cl)c(Cl)c2)cc1OC (configuration not stated)	mHTT CaM bind 100
CN1CCN(c2ccc([N+](=O)[O-])c(-n3nc(-c4ccccc4)c4ccccc4c3=O)c2)CC1	mHTT CaM bind 55!
Cc1ccccc1Nc1nccc(C2CCCN(C(=O)COc3ccc(F)cc3)C2)n1 (configuration not stated)	mHTT CaM bind 90
CCC(CO)NCC(O)COc1ccc(Br)cc1 (configuration not stated)	none
Cc1cccc(CNC(=O)c2nn(C)c3c2CN(C(=O)C2CCC2)CC3)c1	none
CCc1ccc(C2C(C#N)=C(SCC(=O)c3ccc([N+](=O)[O-])cc3)NC(C)=C2C(C)=O)cc1 (configuration not stated)	mHTT CaM bind 59.7
O=S(CCSc1nnnn1-c1ccccc1)c1ccccc1 (configuration not stated)	none (no result: Pf apPOL block)
c1cc(-c2nc(-c3ccnc(N4CCCC4)c3)no2)ccn1	none
CCn1nccc1C(=O)N1CCCC2(C1)Nc1ccccc1NC2=NCc1ccccc1 (configuration not stated)	none
Cn1nc(-c2nc(-c3ccccc3)no2)c2c1CCN(C(=O)c1cccs1)C2	none
O=C(CN1CCC2(CC1)N=C(c1ccccc1)C(=O)N2)Nc1ccc(F)c(F)c1	none
Cc1cccn2c(=O)c3cc(C(=O)NCc4ccccc4)c(=N)n(CCc4ccccc4)c3nc12	none
c1coc(-c2nccs2)c1	none (no result: mHTT CaM bind)
O=C(/C=C/c1cccc([N+](=O)[O-])c1)Nc1ccccn1	none
O=C(C1c2ccccc2Oc2ccccc21)N1CCC(Cn2ccnc2)CC1	none
COc1ccc(C(NC(C)=O)c2cc(Cl)c3cccnc3c2O)cc1 (configuration not stated)	mHTT CaM bind 100.0
C#CCOc1ccc(C2CC(=O)Nc3c2c(C)nn3-c2nc3ccccc3s2)cc1OC (configuration not stated)	none
COc1ccc(C2C(C(=O)Nc3ccc4c(c3)OCO4)CC(=O)N2c2ccc(OC)cc2)cc1 (configuration not stated)	none
CC(C(=O)NCCN1CCN(C)CC1)C1CCN(S(=O)(=O)c2cccs2)CC1 (configuration not stated)	none
OC(COc1ccc(F)cc1)CN1CCN(c2cccc(Cl)c2)CC1 (configuration not stated)	mHTT CaM bind 81
CC(=O)C1=C(C)NC(SCC(=O)c2ccc([N+](=O)[O-])cc2)=C(C#N)C1c1ccccc1 (configuration not stated)	mHTT CaM bind 59
CCOc1c(O)ccc(C2Oc3ccccc3C3CC(c4cccs4)=NN32)c1[N+](=O)[O-] (configuration not stated)	mHTT CaM bind 54
Cc1ccccc1NCN1C(=O)S/C(=C\c2ccccc2)C1=O	mHTT CaM bind 53
O=C1NCC(O)=C1C=NC12CC3CC(CC(C3)C1)C2	none
CSc1ccc(N2CC(c3nnc(NC(=O)Cc4cccs4)o3)CC2=O)cc1 (configuration not stated)	none
N#Cc1c(N=Cc2cc(Br)c(O)cc2O)sc2c1CCCC2	none
O=[N+]([O-])c1cc(Br)c2nsnc2c1N1CCOCC1	mHTT CaM bind 67!
Cc1ccc(CNC(=O)c2cnn3c(C)c(Cc4cccc(Cl)c4)c(C)nc23)cc1	none
Cc1cccc(C(=O)Nc2ccc(F)cc2)c1	none
OC[C@@H]1[C@@H](c2ccccc2)C(c2cccc(Cl)c2)=NN1c1ccccc1	mHTT CaM bind 59
COC(=O)c1ccc(Cl)cc1NC(=O)N1CC2CCCN2c2ccccc21 (configuration not stated)	none
CCc1nnc(NC(=O)c2c[nH]c3c(Cl)cccc3c2=O)s1	none
O=C(Nc1cc(Cl)c(Cl)cc1Cl)C1CCCCC1	none
CC(=O)c1cccc(NC(=O)c2cc(Br)ccc2Cl)c1	none
Cn1ccc2c(N3CCCCCC3)cc3c(c21)C1CCC3O1 (configuration not stated)	mHTT CaM bind 66.2
COc1cc(OC)cc(C2=Cc3ccccc3C(CC(=O)c3ccco3)N2c2ccc(-c3ccc(C(N)=O)cc3)cc2)c1 (configuration not stated)	mHTT CaM bind 100
Cc1cccc(Nc2nc(-c3ccccn3)cs2)c1	mHTT CaM bind 97
Cc1cc(NC(c2cccc([N+](=O)[O-])c2)c2ccc3cccnc3c2O)no1 (configuration not stated)	mHTT CaM bind 100
COc1ccc(NC(=O)Nc2cccc(-c3ccc(N4CCOCC4)nn3)c2)cc1OC	mHTT CaM bind 50
N#Cc1c(NC(=O)c2cc3ncc(Br)cn3n2)sc2c1CCCC2	none
CCc1c(C)nc2ccccc2c1SCC(=O)O	none
Cc1csc(-c2coc3cc(O)cc(C)c3c2=O)n1	none
Nc1c(C(=O)C23CC4CC(CC(C4)C2)C3)sc2sc3c(O)cc(=O)[nH]c3c12	mHTT CaM bind 52 (no result: Pf apPOL block)
Cn1c(=O)c(-c2nc(-c3ccc(F)c(Br)c3)no2)c(O)c2ccccc21	none
CC(Nc1ccc(Cl)cc1N)c1ccccc1 (configuration not stated)	mHTT CaM bind 98.4
COc1ccccc1NC(=O)CN1CCC2(CC1)N=C(c1ccc(Cl)cc1)C(=O)N2	none
